Data as given in PubChem BioAssay AID2685 (National Center for Advancing Translational Sciences (NCATS), 2010).
About 2,100 (0.66%) of roughly 320,000 compounds were called active. Roughly 53% stayed inconclusive and do not appear here. Calls follow the shape of the dose curve; as a rule, active = well fitted inhibition curve with a large enough effect in the signal ratio, with a control signal flat (not every such curve was filed as active); inconclusive = small, poorly fitted or top-dose-only effect, or effect the other way, or a change in a side signal; inactive = flat fitted curve, though single readings scatter; the % refers to the signal ratio. Only a selection was taken, and actives are over-represented in it overall.

Test: qHTS Assay for Lipid Storage Modulators in Drosophila S3 Cells;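 as to cell number change: cells counted by Cell Tracker Red CMTPX staining in the red channel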
Conditions: BODIPY lipid droplet fluorescence, 18-24 h, cells fed with added oleic acid; cell number change: measured here: cell count max response; series mostly up to 46.1 µM
Method in brief: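 Drosophila S3 cells loaded with oleic acid (400 uM, as added) and compounds at several concentrations; lipid droplets imaged by 488-nm laser-scanning cytometry, 500–530 nm intensity and object ratio to cell channel. Percent activity normalized to 20 uM Triacsin C.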
Potency is read from the fitted curve at half-maximal effect.

SMILES	Potency	cell number change [%]
C/C(=N\NS(=O)(=O)c1ccc([N+](=O)[O-])cc1)c1c[nH]c2ccccc12	inactive	-0.495
CCOc1ccccc1OCCCC(=O)N1CCN(S(=O)(=O)c2ccc(C)cc2)CC1	inactive	-13.5
Cc1noc(C)c1S(=O)(=O)N1CCCC(C(=O)NCCc2ccc(Cl)cc2)C1 (stereo not given)	inactive	–
Cn1nc(C(=O)NNC(=O)C(CCC(N)=O)NS(=O)(=O)c2ccc(Cl)cc2)c2ccccc2c1=O (stereo not given)	inactive	15.9
CCOC(=O)C1CCN(C(=O)CSc2c3c(nc4ccccc24)CCC3)CC1	inactive	8.19
CCOc1ccc(S(=O)(=O)NCC2CCCO2)cc1NC(=O)c1ccccc1F (stereo not given)	inactive	23.9
Cc1ccc(N(C)S(=O)(=O)c2c[nH]c3ccc([N+](=O)[O-])cc23)cc1	inactive	2.95
Cc1cc(C)cc(C(=O)Oc2cc(C)[nH]c(=O)c2[N+](=O)[O-])c1	inactive	-7.31
COc1ccc(NC(=O)c2ccc3c(c2)n(C)c(=O)n3C)cc1	inactive	-1.07
O=C(CCCN1C(=O)/C(=C/c2ccccc2)SC1=S)N1CCOCC1	inactive	15.4
Cc1ccc(/C=N/NC(=O)Cc2c(F)cccc2Cl)s1	inactive	13.4
COCCCN(C(=O)c1ccccc1F)c1nc(-c2ccc(OC)cc2)cs1	inactive	7.94
O=C(c1ccco1)N1CCN(S(=O)(=O)c2cccc([N+](=O)[O-])c2)CC1	inactive	-1.91
CNC(=O)/C(C#N)=C/c1c(F)cccc1Cl	10.3 µM (active)	-9.91
CC1(C)C2CCC(C2)C1(C)NC(=O)C[N+](C)(C)C (stereo not given)	inactive	7.74
COc1cccc(-c2cc(C(=O)NCC3CCCO3)c3ccccc3n2)c1 (stereo not given)	inactive	–
N#C/C(=C\c1ccccc1)C(=O)NC1CC1	inactive	–
COc1cc(OC)c(C(=O)Nc2ccc(S(=O)(=O)N3CCCCC3)cc2)cc1OC	6.51 µM (active)	2.89
Cc1cccc(NC(=O)N2CCCC(CNC(=O)c3ccccc3Cl)C2)c1C (stereo not given)	20.6 µM (active)	-15
Nc1c(-c2ccc3c(c2)OCCO3)oc2ccccc2c1=O	1.84 µM (active)	-8.11

SMILES	Potency	cell number change [%]
CC1(C)CC(=O)c2cc(NC(=O)c3ccccc3)c(=O)oc2C1	inactive	6.08
Cc1ccc(CSCC(=O)N(C)CC(=O)Nc2ccc(Cl)c(Cl)c2)cc1	inactive	1.04
CCCc1ccc(S(=O)(=O)N(C)S(=O)(=O)c2ccc(F)cc2)cc1	0.82 µM (active)	17.6
CC(=C\C(=O)O)/C(=C/c1ccc(C)o1)C(=O)O	inactive	-12.8
COc1ccc(S(=O)(=O)NC2CC(=O)N(c3ccc(C)c(C)c3)C2)cc1C (stereo not given)	inactive	–
O=C(Nc1cccc(C(F)(F)F)c1)c1cc(-c2ccco2)on1	inactive	7.92
CS(=O)(=O)Cc1ccc(C(=O)N(CCc2ccccc2)Cc2ccccc2)cc1	inactive	-0.348
CC(=O)C1=C(Nc2ccccc2)CC(C)(O)C(C(C)=O)C1c1ccccc1 (stereo not given)	inactive	6.32
O=C(c1ccc(F)cc1)N1CCN(S(=O)(=O)c2ccc(Br)cc2)CC1	inactive	–
CC(C)Sc1nnc(NC(=O)c2ccc3c(c2)OCO3)s1	inactive	–
N#Cc1ccc(OCc2ccc(C(=O)O)o2)cc1	inactive	-20.7
NC(=O)Cn1nc([N+](=O)[O-])nc1Oc1ccccc1C(=O)N1CCOCC1	14.6 µM (active)	-24.1
COc1ccc(OC)c(CCNC(=O)Cn2cccc2C(=O)c2ccccc2)c1	inactive	–
CCOC(=O)N1CCN(S(=O)(=O)c2ccc(Cl)cc2)CC1	inactive	24.3
CCS(=O)(=O)c1nc(S(=O)(=O)c2ccc(C)cc2)c(NCCN2CCOCC2)s1	inactive	–
COc1ccc(NC(=O)CSCC(=O)N=c2sccn2C)cc1	inactive	23.3
C/C(CC(O)c1ccc2ccccc2n1)=N/O (stereo not given)	10.3 µM (active)	3.68
CCC1CCCCN1CCCNC(=O)c1ccc2c(c1)NC(=O)CS2 (stereo not given)	inactive	20.8
COc1ccc(OC)c(CCNC(=O)Cn2cccc2C(=O)c2ccccc2C)c1	inactive	3.16
O=C(NCCCNC(=O)c1ccccc1Br)c1ccccc1Br	inactive	-12.7

SMILES	Potency	cell number change [%]
CN(C(=O)COC(=O)c1ccc2c(c1)NC(=O)CS2)C1CCS(=O)(=O)C1 (stereo not given)	inactive	4.6
CCOc1ccc(C(=O)NNC(=O)c2cc(S(=O)(=O)N3CCOCC3)ccc2Cl)cc1	25.9 µM (active)	8.57
CCOC(=O)C1CCCCN1Cc1cccc(Oc2ccccc2)c1 (stereo not given)	inactive	-1.04
Cc1cc(=O)n2nc(N3CCCC(C(=O)NCc4ccccc4Br)C3)sc2n1 (stereo not given)	1.46 µM (active)	-27.4
CCc1c(C)nc(N)n2c(SCC(=O)Nc3ccccc3OC)nnc12	inactive	6.92
Cc1cccc(C)c1NC(=O)CNC(=O)C1CCCN(C(=O)c2ccc(Cl)cc2)C1 (stereo not given)	inactive	1.48
COc1ccc(CC(=O)Nc2ccccc2C(=O)NCCc2ccccc2)cc1	inactive	7.51
O=C(NCCCN1CCCCC1)c1ccc(CS(=O)c2ccc(F)cc2)o1 (stereo not given)	inactive	–
CCOC(=O)C1CCN(C(=O)Cn2cnc3sc(C)c(S(=O)(=O)N4CCC(C)CC4)c3c2=O)CC1	0.58 µM (active)	14.4
CN(C)c1cc(Nc2ccc(O)cc2)c([N+](=O)[O-])c2nonc12	inactive	4.46
Cc1cccc(NC(=S)NCCc2ccc(S(N)(=O)=O)cc2)c1C	inactive	-9.26
CCOC(=O)c1c(NC(=O)CN2C(=O)NC3(CCCCC3C)C2=O)sc(C)c1C (stereo not given)	inactive	-4.46
O=C(CS(=O)c1ccccc1[N+](=O)[O-])Oc1ccc(Br)cc1 (stereo not given)	inactive	2.35
O=C(O)c1ccccc1NC(=O)C1CCCO1 (stereo not given)	23.1 µM (active)	-12.3
N=C1C(=O)OCC1c1ccccc1NC(=O)c1ccc(F)cc1 (stereo not given)	inactive	-9.08
COc1ccc(C2=NOC(C(=O)Nc3ccc4c(c3)OCO4)C2)cc1 (stereo not given)	inactive	14.2
CCOC(=O)c1c(C)nc2ccccc2c1C	inactive	–
Cc1c(C(=O)N2CCCCC2)c(S(=O)(=O)NCCc2ccccc2)c(C)n1C	inactive	-0.59
O=C1c2cccc3cccc(c23)C(=O)N1Nc1ccccc1	inactive	13.9
Cc1ccc(C(=O)c2nc(C(=O)NCCO)nc3ccccc23)cc1	inactive	10.6
